Structures are written as SMILES. The panel holds about 83,000 compounds, 20% with a hit somewhere; the sample as a whole holds those more often.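 Interpretation: 100, growth as untreated; towards 0, rising growth inhibition; 0, no net growth; 0 to -100, cell death. Compounds scoring below 10 were considered active.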 Unmarked numbers belong to inactive results. Active and inactive are the calls of the source.

Assay in all cases: NCI-60 one-dose screen, 48 h (100 = growth as untreated, 0 = no growth, -100 = all killed)
What all share (details): 10 µM unless noted

For assay [1], the system named is SR leukemia.
For assay [2], the system named is RPMI-8226 leukemia.
The test system of assay [3] is OVCAR-8 ovarian.
For assay [4], the system named is OVCAR-5 ovarian.
For assay [5], the system named is OVCAR-4 ovarian.
In assay [6] the test system is SK-OV-3 ovarian.
Assay [7] relates to IGROV1 ovarian.
Assay [8] has as its system OVCAR-3 ovarian.
In assay [9] the test system is NCI/ADR-RES ovarian.
Assay [10] deals with HS 578T breast.

`O=C(O)c1cn(C2CC2)c2cc(N3CCN(S(=O)(=O)c4ccc(Cl)c(Cl)c4)CC3)c(F)cc2c1=O`: the growth in assay [1] is -25.1% (active); in assay [2] it was 4.86% (active); in [3], 5.48% (active); in assay [4], 12.5%; in [5], 20.8%; in [6], 26.8%. Further, the growth was 29.3% in assay [7], 9.87% (active) in assay [8] and 53.5% in [9].

`CCCCCCCCCCn1cc[n+](C)c1`: the growth in [1] was 104%; in assay [2], 116%; in assay [3], 11.5%; in assay [4] it was 45.6%; in [5], 22.7%; in [6], 44.5%. Moreover, the values for the growth in assay [8], in [10] and in assay [9] were 45.9%, 30.3% and 82.2%, respectively.

In the case of `CCN1C(=O)N(CC)C2C1NN=c1s/c(=C\c3cccc(F)c3)c(=O)n12` (stereo unspecified), the growth is 4.36% (active) in assay [1]; -0.526% (active) in [2]; 21.2% in [3]; 55.6% in assay [4]; 44.1% in [5]; 72.3% in [6]. The figures for the growth in assay [8], in assay [10] and in assay [9] were -2.21% (active), 17.9% and 5.73% (active), respectively.

In the case of `Cc1oc2ncnc(Nc3ccccc3)c2c1C(=O)NCCO`, the growth in [1] was 52.2%; in [2], 94.8%; in assay [3], 113%; in assay [4], 93.2%; in assay [5], 103%; in assay [6], 100%. Further, the growth in assay [8] was 102%; in [10], 90.5%; in [9], 102%.

In the case of `COc1cccc(-c2nc3sccn3c2-c2ccnc(NCCCNS(=O)(=O)c3ccc(F)cc3)n2)c1`, the growth is 28.9% in assay [1]; 17.4% in assay [2]; 17.3% in assay [3]; 116% in [4]; 25.2% in assay [5]; 72.7% in [6]. The growth in assay [8] is 37.4%; in assay [10], 57.3%; in [9], 15.5%.

Consider `O=P([O-])(O)OP(=O)([O-])O.[NH-][C@H]1CCCC[C@@H]1[NH-].[OH-].[OH-].[Pt+4]`, for which the growth is 91.3% in [1]; 97.8% in assay [2]; 101% in assay [3]; 95.2% in assay [4]; 109% in assay [5]; 106% in assay [6]. Besides, the growth in assay [8] is 111%; in assay [10] it was 109%; in [9], 103%.

As for `CC/C=C\C/C=C\C[C@H](O)C/C=C1/C(=O)C=C[C@H]1C/C=C\CCC(=O)OC`, the growth is 7.38% [8.25 µM] (active) in assay [1]; 3.22% [8.25 µM] (active) in assay [2]; 15.3% [8.25 µM] in [3]; 71.1% [8.25 µM] in assay [4]; 43.3% [8.25 µM] in assay [5]; 85.6% [8.25 µM] in [6]. Besides, the growth in assay [8] is 4.28% [8.25 µM] (active); in assay [10], 69.1% [8.25 µM]; in assay [9], 39.8% [8.25 µM].

Regarding `O=C(CNc1c(Cl)cccc1Cl)Nc1ccc(-c2nc3ccccc3s2)cc1`, the growth in assay [1] was 10.7%; in [2], 59.8%; in assay [3], 66.7%; in assay [4], 110%; in assay [5], 17.5%; in [6] it was 97.8%. The growth is 54.4% in assay [8], 87.2% in assay [10] and 64% in [9].

Regarding `O=C1OC(c2ccccc2)=N/C1=C\c1ccc([N+](=O)[O-])cc1`, the growth in assay [1] is 97.3%; in assay [2] it was 102%; in assay [3], 111%; in assay [4], 92.8%; in [5], 114%; in assay [6] it was 109%. Moreover, the growth in [8] is 106%; in assay [10] it was 82.6%; in assay [9], 104%.

Take `CC(=O)Nc1nc(C(=O)N2N=C(C)/C(=C/c3cccs3)C2=O)cs1`: the growth in assay [1] is 91.9%; in assay [2], 97.4%; in assay [3], 103%; in assay [4] it was 115%; in assay [5], 106%; in assay [6], 99.4%. Further, the growth in [7] was 97.1%; in assay [10], 114%; in assay [9], 112%.

For the compound `COc1cc(OC)c(C(=O)/C=C/c2ccc(C(F)(F)F)cc2)c(OC)c1`, the growth in assay [1] was 31.6%; in [2], 25.3%; in assay [3], 40.3%; in assay [4], 105%; in [5], 56.5%; in assay [6] it was 75.4%. For the same compound, the growth in assay [8] is 16.9%; in assay [10], 66.2%; in assay [9], 46.9%.

For `CSc1nc(-c2cc3ccccc3o2)cc(-c2ccc(Cl)cc2)c1C#N`, the growth in [1] was 82.6%; in assay [2] it was 26.6%; in [3], 28.7%; in [4] it was 93.7%; in [5], -57.5% (active); in assay [6], -21.3% (active). In addition, the growth in assay [8] was 37.7%; in assay [10] it was 76%; in assay [9] it was 64.3%.

For the compound `C=C1C(=O)O[C@H]2[C@H]1CC/C(COC(=O)NCc1ccc(OC)cc1)=C\CC[C@@]1(C)O[C@@H]21`, the growth in assay [1] was -1.29% (active); in [2], 25.8%; in assay [3] it was 21.5%; in assay [4], 78.2%; in [5] it was 41.2%; in assay [6] it was 84.8%. In addition, the growth in [8] is 5.71% (active); in [10] it was 59.2%; in assay [9] it was 86.9%.

With `CCCCn1c(=O)c(C2CNC(=O)c3ccccc3N2)cc2ccccc21` (stereo unspecified), the growth was 102% in assay [1]; 109% in assay [2]; 114% in [3]; 96.3% in [4]; 103% in [5]; 97.2% in [6]. The growth in assay [8] was 99.7%; in [10], 94.6%; in assay [9] it was 100%.

The record behind these values is PubChem BioAssay (NCI).
